# According to PubChem BioAssay (EPA / NIEHS):
# Inconclusive results are not listed. Calls of active or inactive are those of the source. The calls were made as follows: active = hit-call score of the fitted dose curve at least 0.9, where 1 is the maximum; inconclusive = response in the unintended direction; inactive = score below 0.9.
# Biological target: Serine/threonine-protein phosphatase PP1-alpha catalytic subunit (Homo sapiens) (UniProt P62136)
# Experiment: NVS_ENZ_hPPP1CA: NovaScreen (NVS) Enzymatic Assay for human Protein Phosphatase 1 Aatalytic subunit Alpha (PPP1CA) (AID 2283200)
# Method in brief: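 Chemicals were first screened in duplicate at 25 uM, and those passing threshold (e.g. 30% inhibition) were run as concentration series to 50 uM. Cell-free recombinant protein, 1.33 h read, fluorescent substrate/product mobility-shift detection, normalised to DMSO.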
# Sequence of Serine/threonine-protein phosphatase PP1-alpha catalytic subunit (Homo sapiens) (P62136 whole entry, looked up): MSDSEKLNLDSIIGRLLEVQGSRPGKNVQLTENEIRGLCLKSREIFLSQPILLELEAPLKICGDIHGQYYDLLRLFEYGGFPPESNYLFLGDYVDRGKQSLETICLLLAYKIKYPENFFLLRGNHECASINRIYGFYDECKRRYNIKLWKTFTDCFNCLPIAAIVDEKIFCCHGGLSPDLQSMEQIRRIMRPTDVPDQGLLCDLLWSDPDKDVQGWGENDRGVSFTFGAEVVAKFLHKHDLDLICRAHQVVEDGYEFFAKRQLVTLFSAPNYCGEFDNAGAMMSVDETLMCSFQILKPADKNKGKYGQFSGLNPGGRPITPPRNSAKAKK
Structure (SMILES),AC50,outcome
CCCCSP(=O)(SCCCC)SCCCC,10.4 µM (active),
CCCCN(CC)c1c([N+](=O)[O-])cc(C(F)(F)F)cc1[N+](=O)[O-],,inactive
CCOP(=S)(OCC)SCCSCC,,inactive
CCOP(=O)(OCC)Oc1cc(C)nc(C(C)C)n1,,inactive

# Biological target: Tyrosine-protein phosphatase non-receptor type 11 (Homo sapiens) (UniProt Q06124)
# Experiment: NVS_ENZ_hPTPN11: NovaScreen (NVS) Enzymatic Assay for human Protein Tyrosine Phosphatase Non-receptor Type 11 (PTPN11) (AID 2283202)
# Method in brief: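 Compounds first tested in duplicate at 25 uM; those reaching ~30% inhibition rerun in singleton concentration-response, top 50 uM. Phosphatase activity measured after 0.5 h by fluorescence with mobility-shift separation, relative to DMSO.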
# Sequence of Tyrosine-protein phosphatase non-receptor type 11 (Homo sapiens) (Q06124 whole entry, looked up): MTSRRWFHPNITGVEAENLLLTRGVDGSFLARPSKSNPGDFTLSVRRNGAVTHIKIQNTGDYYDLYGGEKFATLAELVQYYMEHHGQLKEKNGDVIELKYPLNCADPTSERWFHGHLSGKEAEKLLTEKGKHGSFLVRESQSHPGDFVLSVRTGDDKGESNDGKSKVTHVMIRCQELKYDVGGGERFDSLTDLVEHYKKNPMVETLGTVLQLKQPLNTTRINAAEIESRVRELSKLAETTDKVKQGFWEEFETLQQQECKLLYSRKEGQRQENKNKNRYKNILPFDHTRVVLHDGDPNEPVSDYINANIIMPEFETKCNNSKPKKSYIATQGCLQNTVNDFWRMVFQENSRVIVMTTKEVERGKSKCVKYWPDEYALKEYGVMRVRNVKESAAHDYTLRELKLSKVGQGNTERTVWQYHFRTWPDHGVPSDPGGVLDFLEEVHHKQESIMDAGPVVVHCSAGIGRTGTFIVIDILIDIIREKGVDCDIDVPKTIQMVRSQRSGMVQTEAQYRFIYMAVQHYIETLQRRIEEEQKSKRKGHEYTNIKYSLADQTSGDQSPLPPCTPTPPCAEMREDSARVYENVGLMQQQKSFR
row,Structure (SMILES),outcome
1,CNC(=O)Oc1cccc2c1OC(C)(C)O2,inactive
2,CCC(=NOC/C=C/Cl)C1=C(O)CC(C2CCOCC2)CC1=O (centres undefined),inactive
3,C=C(C)[C@H]1Cc2c(ccc3c2O[C@@H]2COc4cc(OC)c(OC)cc4[C@@H]2C3=O)O1,inactive

# Biological target: Tyrosine-protein phosphatase non-receptor type 14 (Homo sapiens) (UniProt Q15678)
# Experiment: NVS_ENZ_hPTPN14: NovaScreen (NVS) Enzymatic Assay for human Protein Tyrosine Phosphatase Non-receptor Type 14 (PTPN14) (AID 2283206)
# Method in brief: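 Fluorescent substrate turnover by recombinant human PTPN14 was measured 0.5 h after compound addition, with substrate and product separated by mobility shift. Single-point screening at 25 uM, then concentration-response up to 50 uM for chemicals meeting threshold (e.g., 30% inhibition).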
# Sequence of Tyrosine-protein phosphatase non-receptor type 14 (Homo sapiens) (Q15678 whole entry, looked up): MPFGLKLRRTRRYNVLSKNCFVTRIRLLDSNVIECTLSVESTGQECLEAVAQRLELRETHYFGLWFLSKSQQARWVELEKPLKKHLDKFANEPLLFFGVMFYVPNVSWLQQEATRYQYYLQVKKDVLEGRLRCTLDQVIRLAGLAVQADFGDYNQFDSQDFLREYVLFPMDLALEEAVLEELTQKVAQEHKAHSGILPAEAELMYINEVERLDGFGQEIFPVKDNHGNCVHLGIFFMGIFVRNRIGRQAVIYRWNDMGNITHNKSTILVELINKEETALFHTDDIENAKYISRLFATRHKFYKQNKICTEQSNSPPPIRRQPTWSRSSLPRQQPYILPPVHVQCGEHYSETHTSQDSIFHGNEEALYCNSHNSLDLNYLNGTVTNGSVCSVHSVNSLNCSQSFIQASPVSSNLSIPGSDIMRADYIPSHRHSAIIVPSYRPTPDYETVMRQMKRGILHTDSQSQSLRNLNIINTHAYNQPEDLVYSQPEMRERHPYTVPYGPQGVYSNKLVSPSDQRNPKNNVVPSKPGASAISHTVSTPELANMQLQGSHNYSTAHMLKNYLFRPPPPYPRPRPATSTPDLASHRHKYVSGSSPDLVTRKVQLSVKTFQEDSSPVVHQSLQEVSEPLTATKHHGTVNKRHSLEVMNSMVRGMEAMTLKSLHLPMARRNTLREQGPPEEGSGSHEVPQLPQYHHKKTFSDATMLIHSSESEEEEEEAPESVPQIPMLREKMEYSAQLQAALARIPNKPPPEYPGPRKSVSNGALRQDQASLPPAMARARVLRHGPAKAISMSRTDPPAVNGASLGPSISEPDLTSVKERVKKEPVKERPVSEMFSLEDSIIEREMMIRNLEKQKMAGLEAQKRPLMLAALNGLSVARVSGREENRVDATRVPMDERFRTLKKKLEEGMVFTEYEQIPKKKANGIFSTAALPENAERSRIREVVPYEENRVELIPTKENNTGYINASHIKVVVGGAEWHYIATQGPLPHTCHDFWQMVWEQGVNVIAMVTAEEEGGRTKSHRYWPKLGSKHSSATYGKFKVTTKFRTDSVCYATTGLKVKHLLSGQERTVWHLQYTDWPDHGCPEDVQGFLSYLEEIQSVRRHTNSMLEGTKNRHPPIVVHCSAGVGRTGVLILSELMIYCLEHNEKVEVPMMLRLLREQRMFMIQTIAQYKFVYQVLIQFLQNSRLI
row,Structure (SMILES),outcome
1,CN1COCN(Cc2cnc(Cl)s2)C1=N[N+](=O)[O-],inactive
2,N#CSCSC#N,inactive
3,CNC(=O)Oc1cccc2c1OC(C)(C)O2,inactive
4,CSC1=N[C@@](C)(c2ccccc2)C(=O)N1Nc1ccccc1,inactive
5,CCC(=NOC/C=C/Cl)C1=C(O)CC(C2CCOCC2)CC1=O (centres undefined),inactive
6,CCCCOC(=O)c1ccccc1C(=O)O,inactive
7,O=c1ccc(=O)[nH][nH]1,inactive
8,CC(C)N(C(=O)SCC(Cl)=C(Cl)Cl)C(C)C,inactive
9,Nc1nc(N)nc(NC2CC2)n1,inactive

# Biological target: human Protein Tyrosine Phosphatase Non-receptor Type 4 (PTPN4), PTPN4 (gene 5775) (UniProt P29074)
# Experiment: NVS_ENZ_hPTPN4: NovaScreen (NVS) Enzymatic Assay for human Protein Tyrosine Phosphatase Non-receptor Type 4 (PTPN4) (AID 2283208)
# Method in brief: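 Screened in duplicate at 25 uM, with hits then titrated to a top concentration of 50 uM. Recombinant Sf9-derived PTPN4 turnover was read by fluorescence with electrophoretic separation, 1.33 h after compound addition. DMSO served as baseline.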
# Sequence of human Protein Tyrosine Phosphatase Non-receptor Type 4 (PTPN4), PTPN4 (gene 5775) (P29074 whole entry, looked up): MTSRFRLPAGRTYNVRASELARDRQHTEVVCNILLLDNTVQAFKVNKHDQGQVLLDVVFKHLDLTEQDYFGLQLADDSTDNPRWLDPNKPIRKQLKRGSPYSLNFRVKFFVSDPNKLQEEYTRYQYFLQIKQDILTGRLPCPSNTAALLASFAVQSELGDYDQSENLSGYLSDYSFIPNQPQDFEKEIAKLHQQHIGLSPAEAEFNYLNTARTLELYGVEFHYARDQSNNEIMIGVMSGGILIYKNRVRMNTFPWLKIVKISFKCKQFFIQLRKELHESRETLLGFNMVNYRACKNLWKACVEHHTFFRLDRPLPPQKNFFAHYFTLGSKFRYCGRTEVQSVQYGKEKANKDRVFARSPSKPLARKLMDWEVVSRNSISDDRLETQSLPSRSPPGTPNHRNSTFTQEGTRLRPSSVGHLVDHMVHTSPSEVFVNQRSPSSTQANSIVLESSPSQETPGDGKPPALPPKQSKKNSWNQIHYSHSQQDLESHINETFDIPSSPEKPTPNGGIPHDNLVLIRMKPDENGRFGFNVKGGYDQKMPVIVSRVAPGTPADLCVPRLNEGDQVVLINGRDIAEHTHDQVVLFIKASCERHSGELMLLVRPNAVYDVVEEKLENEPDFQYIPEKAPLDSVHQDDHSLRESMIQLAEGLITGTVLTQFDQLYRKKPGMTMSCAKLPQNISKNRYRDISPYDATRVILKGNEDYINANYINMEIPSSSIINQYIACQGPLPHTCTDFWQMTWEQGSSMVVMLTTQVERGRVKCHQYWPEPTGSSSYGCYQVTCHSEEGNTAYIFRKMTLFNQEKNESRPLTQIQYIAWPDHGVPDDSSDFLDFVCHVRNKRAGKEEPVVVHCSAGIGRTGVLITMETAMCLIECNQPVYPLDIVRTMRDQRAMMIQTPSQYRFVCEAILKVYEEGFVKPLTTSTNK
row,Structure (SMILES),outcome
1,N#CSCSC#N,inactive
2,CCOP(=S)(OCC)OC(Cl)C(Cl)(Cl)Cl (centres undefined),inactive
3,CCCOc1nn(C(=O)NS(=O)(=O)c2ccccc2C(=O)OC)c(=O)n1C,inactive
